Calls of active or inactive are those of the source. Rule for the calls: active = hit-call score of the fitted dose curve at least 0.9, where 1 is the maximum; inactive = score below 0.9.
Each compound was assayed on Interleukin 6 (IL6), IL6 (gene 3569) (assay: LTEA_HepaRG_IL6: Life Technologies and Expression Analysis (LTEA) Assay for Interleukin 6 (IL6) using HepaRG (AID 2283509)). Conditions: mRNA level, 48 h; actives raise or lower the signal.
Procedure: LTEA_HepaRG is a cell based, multiplexed-readout assay that uses HepaRG, a human liver cell line, with measurements taken at 48 hours after chemical dosing on a 96-well plate.LTEA_HepaRG_IL6 is one of 102 assay component(s) measured in the LTEA HepaRG cell culture assay. It is a marker of Inflammation.Data from the assay component LTEA_HepaRG_IL6 was analyzed into 1 endpoint. This assay endpoint, LTEA_HepaRG_IL6, was analyzed with bidirectional fitting relative to DMSO as the negative control and baseline of activity. Using a type of inducible reporter, measures of mRNA induction for gain or loss-of-signal activity can be used to understand regulation of transcription factor activity. To generalize the intended target to other relatable targets, this assay endpoint is annotated to the cytokine intended target family, where the subfamily is interleukins.
A total of 1060 chemcials from the ToxCast library were tested in eight-point concentration-response experiments. Cell culture and cytotoxicity assays were conducted at Thermo Fisher Scientific's Custom Services facility (Madison, WI). A single lot of human HepaRG cells (Thermo Fisher Scientific, Frederick, MD) was used for the cell culture experiments. 96-well format collagen type I coated plates of human HepaRG cells were prepared using established methods. Briefly, cryopreserved HepaRG cells were thawed, plated at a density of approximately 100,000 cells/well in HepaRG Thaw, Plate, and General Purpose media (HPRG770, Thermo Fisher Scientific), and incubated for 48 hours. 0.5% DMSO was selected as vehicle control to balance the requisite need of DMSO in HepaRG cultures to maintain differentiation (for example, baseline metabolism, proportions of hepatocytes vs. cholangiocytes), while enabling further hepatic receptor pathway activation (for example, PXR and CAR) in response to chemical exposure. 48 hours after plating, the culture medium was replaced with HepaRG Serum-Free Incudtion Media. Cells were exposed to each test chemical in duplicate and maintained in CO2 incubators for another 48 hours. Chemical plates were thawed to room temperature and 200x concentrations of treatment groups were prepared. 8-point conentration-reponse curves were made with the highest exposure at 100 uM, followed by half-log dilutions, all in 0.5% DMSO. Each test plate contained variouse controls, induction positive controls (1mM phenobarbital), cytotoxicity positive controls ([…] aflatoxin B1), vehicle controls (0.5% DMSO), and total lysis controls (0.5% DMSO). Cell morphology images were taken using an Essen IncuCyte FLR automated microscope, with six 96-well plates imaged in about 24 minutes. Images were captured and exported and JPEG files. Spent culture media was transfered to black-well plates for the LDH assay, and remaining media was sorted at -80 C for later use. Cells were treated with RLT buffer and frozen until shipped for gene expression analysis. Total RNA was isolated from the cell suspension in 75 uL of Buffer RLT (Qiagen, Germantown, MD 20874) by Quintiles/Expression Analysis (Durham, NC) using a custom isolation procedure. Total RNA from each plate well was transferred to a preamplification plate. Fluidigm's 96.96 Dynamic ArrayTM (Fluidigm, Amsterdam, the Netherlands) technology was used for gene expression analyses by quantitative reverse transcription polymerase chain reaction (qRT-PCR, performed by Quintiles/Expression Analysis, Durham, NC)89. Standard TaqManTM Assays (Applied Biosystems/ThermoFisher Scientific, Foster City, CA) were used to assess the expression of 93 genes selected based on their selectivity and sensitivity to important hepatic receptors known to be modulated by environmental chemicals; importance in human hepatocyte functionality; and hepatotoxicity. […]

SMILES | outcome | AC50
Clc1ccc(Cl)cc1 | inactive | –
O=C(O)C(F)(F)C(F)(F)C(F)(F)C(F)(F)C(F)(F)C(F)(F)C(F)(F)C(F)(F)C(F)(F)F | – | 71.7 µM (active)
O=S(=O)(O)C(F)(F)C(F)(F)C(F)(F)C(F)(F)C(F)(F)C(F)(F)F | inactive | –
CC(c1ccc(O)cc1)(c1ccc(O)cc1)c1ccc(O)cc1 | – | 80.8 µM (active)
Cc1cccc(C)c1N | inactive | –
CCC(=O)O[C@H]1CC[C@H]2[C@@H]3CCC4=CC(=O)CC[C@]4(C)[C@H]3CC[C@]12C | – | 33.1 µM (active)
CCC(C)(CC)c1cc(NC(=O)c2c(OC)cccc2OC)on1 | inactive | –
CCCN(CCC)N=O | inactive | –
N#Cc1ccc(N(CC(N)=O)CC(F)(F)F)cc1C(F)(F)F | inactive | –
O=C(NC(=O)c1c(F)cccc1F)Nc1cc(Cl)c(OC(F)(F)C(F)F)c(Cl)c1 | inactive | –
Cc1ccccc1O | inactive | –
CCSC(=O)N(CC)C1CCCCC1 | inactive | –
CC(C)(O)C(=O)Nc1ccc([N+](=O)[O-])c(C(F)(F)F)c1 | inactive | –
CCOP(=S)(OCC)SCSC(C)(C)C | inactive | –
Clc1ccc(C(c2ccccc2Cl)C(Cl)(Cl)Cl)cc1 (stereo not given) | inactive | –
Clc1ccc(C(Cl)(Cl)Cl)cc1 | inactive | –
CCOC(=O)C(O)(c1ccc(Cl)cc1)c1ccc(Cl)cc1 | inactive | –
CC1=C2C[C@H]3[C@@H](CC=C4C[C@@H](O)CC[C@@]43C)[C@@H]2CC[C@]12O[C@@H]1C[C@H](C)CN[C@H]1[C@H]2C | inactive | –
CCNc1nc(NC(C)C)nc(SC)n1 | inactive | –
C=CC(N)=O | inactive | –

SMILES | outcome | AC50
NS(=O)(=O)C(F)(F)C(F)(F)C(F)(F)C(F)(F)C(F)(F)C(F)(F)C(F)(F)C(F)(F)F | – | 38.9 µM (active)
CO/C=C(/C(=O)OC)c1ccccc1COc1cccc(C(F)(F)F)n1 | – | 9.02 µM (active)
COc1ccc(O)c(C(C)(C)C)c1 | inactive | –
CC(C)C(=O)OCC(C)(C)C(OC(=O)C(C)C)C(C)C (stereo not given) | inactive | –
Oc1ccc(C(c2ccc(O)cc2)(C(F)(F)F)C(F)(F)F)cc1 | – | 91.8 µM (active)
O=C(O)C(F)(F)C(F)(F)C(F)(F)C(F)(F)C(F)(F)C(F)(F)C(F)(F)C(F)(F)F | – | 78.6 µM (active)
c1cc2ccc3cccc4ccc(c1)c2c34 | inactive | –
c1ccc(-c2ccccc2)cc1 | inactive | –
Cc1ccccc1CO[C@@H]1C[C@@]2(C(C)C)CC[C@]1(C)O2 | inactive | –
CCC(C)(c1ccc(O)cc1)c1ccc(O)cc1 | inactive | –
Cc1ccccc1[N+](=O)[O-] | inactive | –
CCOCCOC(C)=O | inactive | –
Cc1ccc(O)c(C)c1 | inactive | –
CCCCCCCCOC(=O)c1ccccc1C(=O)OCCCCCCCC | inactive | –
CN(C)CCO | inactive | –
CCCCCCOC(=O)c1ccccc1C(=O)OCCCCCC | inactive | –
Nc1ccc(-c2ccc(N)cc2)cc1 | inactive | –
ClC1=C(Cl)[C@]2(Cl)[C@@H]3[C@@H](Cl)[C@H]4O[C@H]4[C@@H]3C1(Cl)C2(Cl)Cl | inactive | –
CC#Cc1cc(C)nc(Nc2ccccc2)n1 | – | 23.6 µM (active)
O=C(N[C@H]1CN2CCC1CC2)c1cc2ccoc2cn1 | inactive | –
